This excerpt belongs to a sample that is enriched for hits.
AmpC inh no detg: inhibitors of E. coli AmpC beta-lactamase without detergent; P00811; AmpC nitrocefin hydrolysis, absorbance 480 nm, 0.0001% Triton; Potency, µM (top dose mostly 57.1 µM), hits mostly inhibitors; actives 0.52% (n = 330,000); AID 485341; also: nearly all actives have a fitted effect of over 20% in size
Target sequence (P00811 whole entry, looked up): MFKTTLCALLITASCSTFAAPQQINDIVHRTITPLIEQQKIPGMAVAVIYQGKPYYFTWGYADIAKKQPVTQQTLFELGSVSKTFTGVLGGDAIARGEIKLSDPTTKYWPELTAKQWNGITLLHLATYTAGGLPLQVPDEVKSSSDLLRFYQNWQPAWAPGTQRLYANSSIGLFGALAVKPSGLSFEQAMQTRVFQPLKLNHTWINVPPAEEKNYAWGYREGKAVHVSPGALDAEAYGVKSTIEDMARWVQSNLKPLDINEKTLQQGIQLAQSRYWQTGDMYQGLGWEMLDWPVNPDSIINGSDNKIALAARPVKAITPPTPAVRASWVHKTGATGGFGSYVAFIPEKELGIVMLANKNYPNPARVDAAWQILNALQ
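AmpC (5.3 nM in the dispensed reagent) in 20 mM phosphate pH 7.0 with 0.01% (detergent screen) or 0.0001% Triton X-100 was preincubated with compounds for 15 min at room temperature. Nitrocefin was then added from an 800 uM solution, and hydrolysis was followed at 480 nm.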
AmpC inh detg: AmpC beta-lactamase inhibition with detergent present | AmpC hydrolysis of nitrocefin, absorbance 480 nm, 0.01% Triton | actives 0.041% (n = 370,000) | P00811 | AID 485294 | Potency, µM (top dose mostly 114 µM), most hits filed as inhibitors; also: nearly all actives have a fitted effect of over 25% in size
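AmpC (5.3 nM in the dispensed reagent) in 20 mM phosphate pH 7.0 with 0.01% (detergent screen) or 0.0001% Triton X-100 was preincubated with compounds for 15 min at room temperature. Nitrocefin was then added from an 800 uM solution, and hydrolysis was followed at 480 nm.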
NS1 inh: inhibitors of influenza NS1 protein function; actives 0.4% (n = 270,000); Potency, µM (series often up to 46.1 µM); calls by dose curve; also: actives are rising curves; nearly all actives have a fitted effect of over 50% in size
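S. cerevisiae expressing influenza A NS1, grown in glucose, washed, then diluted 1:100 into pH 6.0 -URA galactose medium with 23 nl compound. Growth recovery read as OD600; NS1-free strain serves as control.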
CHX counter: counter-screen for Shiga toxin inhibitors: cycloheximide protein synthesis inhibition. max response, %. actives 12% (n = 300,000). cell reporter, cycloheximide protein synthesis inhibition counterscreen. AID 2314; in the data active = max response mostly above about 13%, no sharp cut-off; inactive = mostly below about 14%; also: read at 38.3 µM for the half of the compounds with a filed dose
Shiga inhibitor: inhibitors of Shiga toxin in Vero cells; Vero cells, Shiga toxin protein synthesis inhibition reporter; inhibition, % at 38.7 µM; actives 9.2% (n = 290,000); in the data active = inhibition mostly above about 28%, no sharp cut-off; inactive = mostly below about 43%
Hits are given with their value; 0 = inactive; ? = inconclusive; - = not tested or not shown; + = active, no number. Unless noted, calls follow the shape of the dose curve; as a rule, active = well fitted curve in the direction sought with a large enough effect; inconclusive = small, poorly fitted or top-dose-only effect, or another doubt; inactive = no such curve, though single readings can be large; an effect the other way counts as inactive or inconclusive.

SMILES | AmpC inh no detg | AmpC inh detg | NS1 inh | CHX counter | Shiga inhibitor
Cc1cc(C(=O)Nc2ccc3ccccc3c2)oc1C | 0 | 0 | 0 | 30 | 127
COc1ccc(Oc2nccc(-c3ccc(F)cc3)c2C#N)cc1 | 0 | 0 | 0 | 0 | 0
CCOc1ccc(C(=O)Nc2cccc(C(=O)OCc3cc(=O)n4cc(C)sc4n3)c2)cc1 | - | 0 | - | - | -
CCc1ccc(NC(=O)CSc2ccc(-c3ccco3)nn2)cc1 | 0 | 0 | - | 17 | 0
CC1CCc2nc(NC(=O)c3ccco3)sc2C1 (stereo unspecified) | 0 | ? | 0 | 0 | 0
O=[N+]([O-])c1ccccc1CNCCO | 0 | ? | - | - | -
COc1ccc(NC(=O)c2ccc(-c3ccc(C)c4ccccc34)o2)cc1 | 0 | ? | 0 | 0 | 0
Cc1cccc(NC(=O)CCCN2C(=O)c3ccccc3C2=O)n1 | 0 | 0 | 0 | 0 | 0
N#Cc1ccc(CSCC(=O)O)cc1 | 0 | ? | 0 | 0 | 0
Fc1ccc2c(c1)nnn2C1CCN(Cc2nnnn2CCc2ccccc2)CC1 | 0 | 0 | 0 | 0 | 0
COc1cc2c(cc1OC)C(c1cc(Br)c(OC)c(OC)c1)CC(=O)N2 (stereo unspecified) | 0 | ? | 0 | 0 | 0
Cc1ccc(/C=N/NC(=O)c2ccoc2C)s1 | 0 | 0 | 0 | 70.0 | +
Cc1ccc(NC(=O)COC(=O)c2ccccc2-c2nc3ccccc3s2)c(C)c1 | 0 | 0 | 0 | 0 | 0
COc1cccc(C(=O)Nc2ccc3c(c2)C(=O)c2ccccc2C3=O)c1 | 0 | ? | 0 | 31 | 38
COc1ccc2cc3cc(C(=O)NCCCN4CCC(C)CC4)oc3nc2c1 | 0 | 0 | 0 | 43 | 128
COc1ccc(CCNC(=O)C(=O)NCC(c2cccs2)S(=O)(=O)c2ccc(C)cc2)cc1 (stereo unspecified) | - | 0 | - | - | -
CN(C)S(=O)(=O)c1ccc(C(=O)OCC(=O)NCc2ccccc2)cc1 | 0 | 0 | - | 0 | 0
N#C/C(=N\Nc1ccccc1)C(N)=S | 0 | 0 | 0 | 0 | 0
COc1ccc(-c2noc(-c3ccccc3C(=O)NCc3ccco3)n2)cc1OC | 0 | 0 | 0 | 0 | 0
CCOC(=O)c1cc2c(ccn2-c2ccc(F)cc2)n1CC(=O)NC(C)(C)C | 0 | 0 | 0 | 0 | 0
Cc1ccc(NC(=O)N2CCCc3ccccc32)cc1C | 0 | ? | 0 | 38.6 | 53.2
O=C(NN=C1CCCC1)c1ccc(O)cc1O | 0 | 0 | 0 | 38 | 124
O=C(COCC(=O)N/N=C/c1ccccc1F)N/N=C/c1ccccc1F | 0 | ? | 0 | 0 | 0
CCn1c(COc2cccc(C)c2)nc2ccccc21 | 0 | 0 | 0 | 21 | 0
Cc1ccc(NC(=O)C2Cc3ccccc3CN2C(=O)c2ccco2)cc1S(=O)(=O)N(C)C (stereo unspecified) | 0 | 0 | 0 | 30.7 | 79.3
SMILES | AmpC inh no detg | AmpC inh detg | NS1 inh | CHX counter | Shiga inhibitor
O=C(COC(=O)CCN1C(=O)/C(=C\C=C\c2ccccc2)SC1=S)Nc1ccc(Br)cc1 | 17.8µM | 0 | 0 | 0 | 0
C#CCn1c(=NC(=O)c2ccco2)sc2cccc(Cl)c21 | 0 | 0 | 0 | 13 | 0
O=C(Nc1nccs1)c1ccc(-c2cccc([N+](=O)[O-])c2)o1 | 0 | 0 | - | 24 | 0
CC[C@]1(C(=O)OC)[C@H]2C(=O)N(C)C(=O)[C@H]2[C@H]2CN(C)C(=NC3CCCCC3)N21 | 0 | - | - | - | -
COc1ccc(-c2noc(COc3ccc(Br)cc3C)n2)cc1OC | - | 0 | - | - | -
CCS(=O)(=O)N1CCc2cc(C(=O)NC(C)c3ccccc3)ccc21 (stereo unspecified) | - | 0 | - | - | -
Cc1cc(NC(=O)c2c(-c3c(F)cccc3Cl)noc2C)no1 | 0 | 0 | 0 | 0 | 0
COc1ccc(NC(=O)C2=Cc3cccc(OC)c3OC2)cc1 | 0 | 0 | 0 | 31.1 | 59.8
O=S(=O)(c1ccccc1)n1nc(-c2ccccc2)nc1NCc1ccco1 | 0 | 0 | 0 | 30 | 74
C=CCNc1nc(N)c(C(=O)c2ccc3c(c2)OCO3)s1 | 0 | 0 | ? | 26 | 87
C/C(=N/NC(N)=S)c1ccccc1[N+](=O)[O-] | 0 | 0 | 0 | 0 | 0
Cc1nc(CN(C)C(=O)c2cc(COc3c(F)cccc3F)on2)cs1 | 0 | 0 | 0 | 0 | 0
O=[N+]([O-])c1ccccc1OCCCn1cnc2ccccc21 | 0 | 0 | 0 | 34.2 | 54.0
Cc1cc(=O)[nH]c(N/N=C/c2ccc(-c3ccc([N+](=O)[O-])cc3)o2)n1 | 0 | 0 | 0 | 11.9 | 0
O=C(Nc1ccc(S(=O)(=O)N2CCCCC2c2cccnc2)cc1)c1ccc(F)cc1 (stereo unspecified) | - | 0 | - | - | -
